From PubChem BioAssay
A selection: hits, their analogues and other compounds. The true share with any hit is near 2.6%.
SIAE inh – inhibitors of human sialic acid acetylesterase SIAE. inhibition, % at 9.66 µM. AID 1053197. Q9HAT2. actives 0.69% (n = 370,000). SIAE FP-Rh probe binding, fluorescence polarization;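 active means inhibition above a cutoff: mean of compounds within the control limits plus 3 SD of those, cut at about 17% in these data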;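 further: 0% = plate median of compound wells and 100% = probe without SIAE protein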
Target sequence (Q9HAT2 whole entry, looked up): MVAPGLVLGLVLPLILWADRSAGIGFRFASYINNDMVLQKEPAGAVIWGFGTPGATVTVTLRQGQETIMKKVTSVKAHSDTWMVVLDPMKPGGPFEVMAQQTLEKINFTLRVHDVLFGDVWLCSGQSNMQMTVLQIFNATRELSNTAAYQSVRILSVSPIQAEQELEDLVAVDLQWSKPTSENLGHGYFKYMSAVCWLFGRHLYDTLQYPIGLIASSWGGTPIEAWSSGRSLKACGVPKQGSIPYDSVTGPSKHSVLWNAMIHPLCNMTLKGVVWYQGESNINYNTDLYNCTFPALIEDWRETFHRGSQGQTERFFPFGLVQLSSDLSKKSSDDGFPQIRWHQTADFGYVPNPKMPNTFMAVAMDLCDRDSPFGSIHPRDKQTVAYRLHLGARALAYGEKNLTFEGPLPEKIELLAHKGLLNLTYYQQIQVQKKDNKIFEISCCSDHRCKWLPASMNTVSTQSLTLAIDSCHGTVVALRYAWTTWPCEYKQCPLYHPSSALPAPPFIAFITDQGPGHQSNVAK
PME-1 primary – PME-1 (human) inhibition | Q9Y570 | recombinant PME-1, FP-Rh probe fluorescence polarization | inhibition, % at 5.9 µM | actives 0.53% (n = 320,000) | AID 2130;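 active means inhibition above the campaign mean of all compounds plus 3 SD, cut at about 26% in these data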;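 further: competitive labeling of PME-1 active site by serine hydrolase directed probe; 0% = PME-1 with DMSO and 100% = wells lacking PME-1 enzyme; inhibitors block probe labeling so polarization falls and inhibition rises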
PRMT1 FP inh – inhibitors of human PRMT1; Q99873; recombinant PRMT1, activity-based probe fluorescence polarization; inhibition, % at 2.79 µM; actives 1.3% (n = 370,000); AID 652257;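 active means inhibition above about 21% made by adding two undisclosed values, limit read from the data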
PAD4 inh – PAD4 (human) enzyme inhibition | Q9UM07 | recombinant PAD4, RCA probe fluorescence polarization | inhibition, % at 6.36 µM | actives 0.41% (n = 330,000);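 active means percent inhibition above a cutoff equal to the mean of all tested compounds plus 3 SD, cut at about 15% in these data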;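 further: 0% = PAD4 with RCA probe and DMSO and 100% = probe without PAD4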
Fam108B inh – counter-screen for RBBP9 inhibitors: inhibitors of mouse Fam108B; recombinant Fam108B, FP-Rh probe fluorescence polarization; inhibition, % at 9.51 µM; actives 0.33% (n = 300,000); AID 1947;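 active means inhibition above the screen mean inhibition plus 3 SD, computed separately per campaign, cut at about 18% in these data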;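 further: inhibitors lower polarization as less probe binds the enzyme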
TCR-CD3 inh – blocks the human TCR-CD3 interaction; TAMRA-labeled TCR probe fluorescence, biochemical; inhibition, % at 9.4 µM; actives 0.37% (n = 360,000); in the data active means inhibition above about 19%;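 further: recombinant mutant TCR 2C K166C tagged with TAMRA read by polarization; 0% = receptor in buffer alone and 100% = receptor with positive control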
PRMT1 inh conf – confirmation of human PRMT1 inhibitors | shares compounds with PRMT1 FP inh | recombinant His-PRMT1, activity-based probe fluorescence polarization | inhibition, % at 2.79 µM | actives 42% (n = 3,300) | AID 687036;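 active means mean inhibition across replicates above the hit cutoff derived for the earlier primary screen, cut at about 22% in these data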
* hit, by the source's call; . = no result shown.

SMILES	SIAE inh	PME-1 primary	PRMT1 FP inh	PAD4 inh	Fam108B inh	TCR-CD3 inh	PRMT1 inh conf
Cc1ccc(N2C(=O)CC(SCC(=O)Nc3ccc(S(N)(=O)=O)cc3)C2=O)cc1 (centres undefined)	3	0	53*	-3	-1	9	66*
NS(=O)(=O)c1cccc(NC(=O)CSc2nc3ccccc3c(=O)n2Cc2ccco2)c1	-1	.	80*	-4	.	-14	6
Cc1ccc(C2(C)NC(=O)N(CC(=O)Nc3nc(-c4ccccn4)cs3)C2=O)cc1 (centres undefined)	8	5	26*	-1	3	-13	38*
O=C(O)CCCC(=O)Nc1ccc(OCc2nc3ccccc3s2)cc1	-4	-3	26*	-7	1	-4	7
O=C(Nc1ccccc1C(F)(F)F)OCCCN1CCC2(CCC(c3ccccc3)CC2)C1=O (centres undefined)	-8	.	0	.	.	.	.
COc1ccc2c(c1)N=CN1CCc3c([nH]c4ccccc34)C3=NCC[C@@]321	-1	.	2	.	.	.	.
Cc1ccc2c(c1)C1CS(=O)(=O)N(CC(C)C)CN1C2 (centres undefined)	-2	.	0	.	.	.	.
COc1ccc(C(=O)C2(C(=O)NCc3ccccc3)CC(c3ccccc3C(F)(F)F)=NO2)cc1 (centres undefined)	-3	.	1	.	.	.	.
COC(=O)C1CN(CCO)CCS(=O)(=O)N1Cc1cn(Cc2ccc(C)cc2)nn1 (centres undefined)	0	.	-1	.	.	.	.
Cn1nnnc1Sc1ncnc2scc(-c3ccccc3)c12	-2	10	-1	0	0	5	.
CN(C)c1ccc(C2NC(=O)c3ccccc3N2)cc1 (centres undefined)	17	-2	-3	-3	-5	-6	.
CCN(CC)c1ccc(N)cc1S(=O)(=O)Nc1ccccc1OC	5	-3	46*	0	2	-1	14
Cc1cccc(NC(=O)c2cccc3c2-c2ccccc2C3=O)c1C	-5	.	3	.	.	.	.
Oc1c(C=Nc2ccc(Cl)cn2)sc2ccccc12	-7	-2	41*	1	1	-4	4
O=C(Nc1cc(Cl)ccc1F)C1CCCN1S(=O)(=O)c1cccc2cccnc12 (centres undefined)	8	.	-3	.	.	.	.
COC(=O)[C@@]1(Sc2ccc(C)cc2)CC(=O)N(C(=O)C2CC2)[C@@H]1c1ccccc1	5	.	55*	.	.	7	58*
COC(=O)C1CN(Cc2ccccc2)CCS(=O)(=O)N1Cc1ccc(F)cc1 (centres undefined)	3	.	-3	.	.	.	.
COC(=O)[C@H](CC(C)C)N(CCCc1cn(Cc2ccccc2)nn1)S(=O)(=O)c1ccc(F)cc1Br	-9	.	0	.	.	.	.
Oc1ccc(C(=S)N2CCN(c3cccc(Cl)c3)CC2)cc1	0	-2	29*	-3	-2	-4	3
COCCCn1c(=N)c(C(=O)NCc2ccc3c(c2)OCO3)cc2c(=O)n3cccc(C)c3nc21	2	.	1	.	.	3	.
O=C(CCC(=O)c1cccs1)NCCc1ccc(F)cc1	2	-1	26*	-23	-1	11	-2
CCOC(=O)c1c(C)oc2c(CC(=O)c3ccccc3)c(Cl)c(O)c(O)c12	8	10	27*	-2	2	-6	4
CCOC(=O)N1CCN(C(=O)C[C@H]2C(=O)N(Cc3ccc(OC)cc3)C3=CCCCC[C@@]32C(=O)OC)CC1	4	.	-8	.	.	.	.
CC(C)(C)OC(=O)NCCCCCc1nnc(SCc2ccccc2)o1	6	-3	81*	-3	3	6	0
Cc1ccc(/C=C2/NC(=O)N(c3ccccc3)C2=O)o1	2	4	60*	6	3	2	30*
SMILES	SIAE inh	PME-1 primary	PRMT1 FP inh	PAD4 inh	Fam108B inh	TCR-CD3 inh	PRMT1 inh conf
COC(=O)[C@]12C[C@H](CC(=O)N3CCC(c4ccccc4)CC3)C(=O)N(Cc3ccc(Cl)cc3Cl)C1=C[C@H](C1CCCC1)O[C@@H]2C	-1	.	4	.	.	.	.
CC(=O)c1cc(NC(=O)c2ccccc2)c(=O)oc1C	0	-2	20	0	3	3	.
COc1ccc(N(C)S(=O)(=O)c2cccc(C(=O)OC(C(=O)Nc3cc(C)cc(C)c3)c3ccccc3)c2)cc1 (centres undefined)	-58	-48	-2	0	-37	0	.
O=C1C2C3C=CC(CNS(=O)(=O)c4ccccc4[N+](=O)[O-])(O3)C2C(=O)N1c1ccccc1 (centres undefined)	1	-5	76*	-2	2	-4	42*
CN1CCCC1CCSc1ncccc1-c1nc2ccccc2[nH]1 (centres undefined)	-2	.	1	.	.	.	.
C=C1CCC2C(C)(C)CCC[C@]2(C)[C@H]1CC1=C(O)C(=O)C(CO)=CC1=O (some centres undefined)	0	.	80*	.	.	.	77*
Cn1cc(/C=N/Nc2ccccc2)c2ccccc21	12	7	4	-3	7	1	.
O=[N+]([O-])c1cccc(NCCCN2CCC(C(O)(c3ccccc3)c3ccccc3)CC2)c1	2	.	0	.	.	.	.
CC(C)C(=O)N(c1ccc2oc(=O)sc2c1)S(=O)(=O)c1cccs1	-10	2	53*	15	4	5	8
Cc1noc(C)c1CSc1ccc(Br)cc1	-4	1	-3	1	1	3	.
CC(=O)NC(c1ccc(F)c(F)c1)c1nc(-c2cnc3ccccc3c2)cs1 (centres undefined)	-4	.	32*	.	.	3	3
C/C(=N\NC(=O)CCc1c(C)n[nH]c1C)c1ccc([N+](=O)[O-])cc1	-3	-1	-2	-2	1	4	.
COC(CNC(=O)C1CCCN1C(=O)OCc1ccccc1)OC (centres undefined)	1	2	-2	2	2	9	.
COc1cc(C2CC(=O)N3CN(c4ccccc4C)CSC3=C2C#N)cc(OC)c1OC (centres undefined)	-8	5	38*	-1	1	0	46*
Nc1ccc2c3c(cccc13)CC2	2	-2	66*	-19	2	12	9
O=C(Nc1ccc(Cl)cc1)c1ccc2ncsc2c1	-2	-7	4	2	-4	-4	.
CC(COc1cccc(OC(F)(F)F)c1)CN1CCC(C(O)(c2ccccc2)c2ccccc2)CC1 (centres undefined)	-3	.	1	.	.	.	.
CCN(CC)C(=O)C1CCN(CC2CC=CCC2)CC1 (centres undefined)	0	-6	-2	2	0	-6	.
N#Cc1c(Cl)nc(N/N=C/c2ccccc2)c(Cl)c1Cl	-3	6	5	-15	5	-7	.
COc1cc(OC)cc(C(=O)NCC(=O)N2CCN(c3ccc(O)cc3)CC2)c1	4	-6	25*	0	1	-9	1
COC(=O)C1CN(C2CCCC2)CCS(=O)(=O)N1Cc1cn(Cc2ccc(OC)cc2)nn1 (centres undefined)	-6	.	-1	.	.	.	.
O=C(CC(Sc1ccc(Br)cc1)C(=O)O)c1ccc(F)cc1 (centres undefined)	-5	3	80*	1	-3	11	88*
CC1Sc2ccc(C(=O)NCc3ccccn3)cc2NC1=O (centres undefined)	10	5	34*	0	.	-2	8
CCCCN(C(=O)CSc1nnnn1C)c1c(N)n(Cc2ccccc2)c(=O)[nH]c1=O	13	8	1	4	-1	9	.
